Experimental data: PubChem BioAssay (NCATS)
Inconclusive results are not listed. Calls of active or inactive are those of the source. Unless noted, calls follow the shape of the dose curve; as a rule, active = well fitted inhibition curve with a large enough effect; inconclusive = small, poorly fitted or top-dose-only effect; inactive = flat fitted curve, though single readings scatter.

What was measured:
[1] = Drug repurposing screens with cells derived from glioblastoma tumor samples (AID 1345199); conditions: GBM patient neurospheres viability, ATP luminescence, 48 h; also: nearly all actives have a fitted effect of over 40% in size; also: potency is read from the fitted curve at half-maximal effect; as to activity, negative = cell killing: % is scaled to controls: 0 for no effect and ±100 for the full control effect
Outline: (§1)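 Primary testing used CD133+ neurospheres from four GBM patients, seven concentrations, 48 h exposure and ATP-based viability; confirmation added three slower-growing patient lines.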

[2] = molecular target: Nuclear receptor subfamily 1 group I member 2 (Rattus norvegicus) (UniProt Q9R1A7); assay: qHTS assay for small molecule activators of the rat pregnane X receptor (rPXR) signaling pathway (AID 651751; call rule not given here; also: 0% is about no effect); conditions: rPXR reporter cells, luciferase (One-Glo), 24 h
[3] = qHTS assay for small molecule activators of the human pregnane X receptor (PXR) signaling pathway (AID 720659; call rule not given here; also: 0% is about no effect); conditions: DPX-2 HepG2 CYP3A4-luciferase, 24 h; series mostly up to 92.3 µM
astro = control astrocytes; assay: Drug repurposing screens with cells derived from glioblastoma tumor samples (AID 1345199); conditions: viability, ATP luminescence, 48 h; series mostly up to 45.9 µM; also: nearly all actives have a fitted effect of over 40% in size; also: potency is read from the fitted curve at half-maximal effect; as to activity, negative = cell killing: % is scaled to controls: 0 for no effect and ±100 for the full control effect
Outline: as §1

[4] = at 45.9 µM (top of the series), tumour line B
[5] = at 45.9 µM (top of the series), tumour line D
[6] = at 46 µM (top of the series), tumour line A
[7] = at 46.1 µM (top of the series), tumour line C
[8] = at 20 µM (top of the series), tumour line C
[9] = at 21.2 µM (top of the series), tumour line B
[10] = at 21.2 µM (top of the series), tumour line D

Nuclear receptor subfamily 1 group I member 2 (Rattus norvegicus), sequence (Q9R1A7 whole entry, looked up): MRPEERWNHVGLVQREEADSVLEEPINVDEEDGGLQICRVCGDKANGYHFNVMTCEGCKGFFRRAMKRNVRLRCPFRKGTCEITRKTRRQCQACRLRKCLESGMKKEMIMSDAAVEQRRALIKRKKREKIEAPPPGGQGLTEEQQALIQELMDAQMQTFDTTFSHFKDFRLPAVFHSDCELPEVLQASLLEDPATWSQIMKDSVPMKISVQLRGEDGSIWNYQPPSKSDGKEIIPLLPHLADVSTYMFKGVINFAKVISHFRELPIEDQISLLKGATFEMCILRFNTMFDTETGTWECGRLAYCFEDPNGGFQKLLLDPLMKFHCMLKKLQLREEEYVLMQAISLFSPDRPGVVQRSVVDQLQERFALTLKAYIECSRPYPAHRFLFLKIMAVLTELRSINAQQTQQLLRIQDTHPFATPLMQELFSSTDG

NC(N)=O
inactive: activity, negative = cell killing [1, 4] -9.26% | activity, negative = cell killing [1, 5] -11.1% | activity, negative = cell killing [1, 6] -23.3% | activity, negative = cell killing [1, 7] 7.05% | max response [2] 3.1% | outcome [3]

CC(C)C1=CC2=CC[C@@H]3[C@](C)(CCC[C@@]3(C)C(=O)O)[C@H]2CC1
inactive: activity, negative = cell killing [1, 4] -3.87% | activity, negative = cell killing [1, 5] 2.46% | activity, negative = cell killing [1, 7] -9.17% | Potency (astro)

CC(C)CCC[C@@H](C)[C@H]1CC[C@H]2[C@@H]3CC=C4C[C@@H](O)CC[C@]4(C)[C@H]3CC[C@]12C
inactive: activity, negative = cell killing [1, 4] -9.94% | activity, negative = cell killing [1, 5] -4.88% | activity, negative = cell killing [1, 6] -8.25% | activity, negative = cell killing [1, 7] 1.16% | max response [2] -2.23% | outcome [3]

C[Si](C)(C)O[Si](C)(C)C
inactive: activity, negative = cell killing [1, 4] -9.61% | activity, negative = cell killing [1, 5] -4.16% | activity, negative = cell killing [1, 6] -2.42% | activity, negative = cell killing [1, 7] -22.1% | Potency (astro) | max response [2] -0.472% | outcome [3]

O=C1c2ccccc2C(=O)C1c1ccc(Cl)cc1
inactive: activity, negative = cell killing [1, 4] -10.4% | activity, negative = cell killing [1, 5] -11.7% | activity, negative = cell killing [1, 7] -10.5% | Potency (astro)

CO/N=C(\C(=O)N[C@@H]1C(=O)N2C(C(=O)[O-])=C(C[n+]3cccc4c3CCC4)CS[C@H]12)c1csc(N)n1
inactive: activity, negative = cell killing [1, 4] -11.7% | activity, negative = cell killing [1, 5] -9.09% | Potency (astro)
active: Potency ([1]; tumour line C) 23.1 µM

CC(O)CN(C)C (centres undefined)
inactive: activity, negative = cell killing [1, 4] -7.97% | activity, negative = cell killing [1, 5] -11.2% | activity, negative = cell killing [1, 7] -3.25% | Potency (astro)

CN(Cc1ccccc1)Cc1ccccc1
inactive: activity, negative = cell killing [1, 4] -11.4% | activity, negative = cell killing [1, 5] 6.3% | activity, negative = cell killing [1, 7] -21.1% | Potency (astro)

CN(C)CCC(O)(c1ccccc1)c1ccccc1Cl (centres undefined)
active: Potency ([1]; tumour line A) 11.2 µM
inactive: activity, negative = cell killing [1, 4] -11.1% | activity, negative = cell killing [1, 7] -17.6% | Potency (astro)

NCCN
inactive: activity, negative = cell killing [1, 4] -1.66% | activity, negative = cell killing [1, 5] -17.5% | activity, negative = cell killing [1, 6] -28.2% | activity, negative = cell killing [1, 7] 1.75% | Potency (astro) | max response [2] 4.88% | outcome [3]

CC(C)Cc1ccc([C@@H](C)C(=O)NS(C)(=O)=O)cc1
inactive: activity, negative = cell killing [1, 4] -10.5% | activity, negative = cell killing [1, 5] -14.1% | activity, negative = cell killing [1, 7] -23.4% | Potency (astro)

CC(C)O
inactive: activity, negative = cell killing [1, 4] -6.9% | activity, negative = cell killing [1, 5] -24.5% | activity, negative = cell killing [1, 6] -15.4% | activity, negative = cell killing [1, 7] -14.2% | Potency (astro) | max response [2] -7.02% | outcome [3]

CCCCCCCCCCCCCCCCCCCCCC(=O)Nc1ccn([C@@H]2O[C@H](CO)[C@@H](O)[C@@H]2O)c(=O)n1
inactive: activity, negative = cell killing [1, 4] -14.5% | activity, negative = cell killing [1, 5] -7.79% | activity, negative = cell killing [1, 7] -16.8% | Potency (astro)

Cn1nnnc1SCC1=C(C(=O)O)N2C(=O)[C@@H](NC(=O)[C@H](O)c3ccccc3)[C@H]2SC1
inactive: activity, negative = cell killing [1, 8] -9.7% | activity, negative = cell killing [1, 9] -12.5% | activity, negative = cell killing [1, 10] -10.9% | Potency (astro)

CC(C)(C)NC[C@H](O)COc1ccccc1C1CCCC1
active: Potency ([1]; tumour line A) 4.47 µM | Potency ([1]; tumour line D) 12.6 µM
inactive: activity, negative = cell killing [1, 8] 19% | Potency (astro)

Cc1cccc(Nc2ncccc2C(=O)O)c1C
inactive: activity, negative = cell killing [1, 4] -17.7% | activity, negative = cell killing [1, 5] -8.87% | activity, negative = cell killing [1, 7] -27.1% | Potency (astro)

N#Cc1ccc2c(c1)N(CCCN1CCC(O)CC1)c1ccccc1S2
inactive: activity, negative = cell killing [1, 4] -29.3% | activity, negative = cell killing [1, 7] 15.3% | Potency (astro)
active: Potency ([1]; tumour line A) 5.01 µM

CCCCCCCCCCCCCCCCCC(=O)OCC(C)O (centres undefined)
inactive: activity, negative = cell killing [1, 4] -18.7% | activity, negative = cell killing [1, 5] -0.865% | activity, negative = cell killing [1, 6] -14.9% | Potency (astro)

Cc1ccc(C(C)(C)c2ccc(C)cc2)cc1
inactive: activity, negative = cell killing [1, 4] -5.24% | activity, negative = cell killing [1, 5] -1.07% | activity, negative = cell killing [1, 7] -10.1% | Potency (astro)

CNCC(=O)N[C@@H](CCCN=C(N)N)C(=O)N[C@H](C(=O)N[C@@H](Cc1ccc(O)cc1)C(=O)N[C@H](C(=O)N[C@@H](Cc1cnc[nH]1)C(=O)N1CCC[C@H]1C(=O)N[C@@H](C)C(=O)O)C(C)C)C(C)C
inactive: activity, negative = cell killing [1, 4] -7.12% | activity, negative = cell killing [1, 5] -7.19% | activity, negative = cell killing [1, 7] -6.49% | Potency (astro)

CCc1cn([C@H]2C[C@H](O)[C@@H](CO)O2)c(=O)[nH]c1=O
inactive: activity, negative = cell killing [1, 4] -28.6% | activity, negative = cell killing [1, 5] -5.04% | activity, negative = cell killing [1, 6] -8.93% | Potency (astro)

CO/N=C(\C(=O)N[C@@H]1C(=O)N2C(C(=O)O)=C(CSC(=O)c3ccco3)CS[C@H]12)c1csc(N)n1
inactive: activity, negative = cell killing [1, 4] -9.93% | activity, negative = cell killing [1, 5] -3.95% | activity, negative = cell killing [1, 7] -21.7% | Potency (astro)

CC/C=C\C/C=C\C/C=C\C/C=C\C/C=C\CCCC(=O)O
inactive: activity, negative = cell killing [1, 4] -9.54% | activity, negative = cell killing [1, 5] -0.692% | activity, negative = cell killing [1, 7] -8.93% | Potency (astro)

CC1CCCC(C)N1NC(=O)c1ccc(Cl)c(S(N)(=O)=O)c1 (centres undefined)
inactive: activity, negative = cell killing [1, 8] -19.6% | activity, negative = cell killing [1, 9] -10.8% | activity, negative = cell killing [1, 10] -17.6% | Potency (astro)
